Assay results reported in PubChem BioAssay (NCI).
Compounds without any hit were thinned out: in the full panel of roughly 83,000, 20% have a hit.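 48-hour exposure, single concentration, 96-well plates; percent growth endpoint where 0 means no net growth. Active: below 10.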 Unmarked numbers belong to inactive results. Activity calls are given as the source filed them.

Assays:
Experiment in all cases: NCI-60 one-dose screen, 48 h (100 = growth as untreated, 0 = no growth, -100 = all killed)
Details in all cases: 10 µM unless noted
NCI-H23 lung = test system: NCI-H23 lung
NCI-H226 lung = test system: NCI-H226 lung
NCI-H322M lung = test system: NCI-H322M lung
HOP-62 NSCLC = test system: HOP-62 NSCLC
NCI-H460 lung = test system: NCI-H460 lung
HOP-92 NSCLC = test system: HOP-92 NSCLC
NCI-H522 lung = test system: NCI-H522 lung
A549/ATCC NSCLC = test system: A549/ATCC NSCLC
786-0 renal = test system: 786-0 renal
COLO 205 colon = test system: COLO 205 colon
DU-145 prostate = test system: DU-145 prostate
K-562 leukemia = test system: K-562 leukemia
MALME-3M melanoma = test system: MALME-3M melanoma
MDA-MB-231 breast = test system: MDA-MB-231 breast
RXF 393 renal = test system: RXF 393 renal
SF-268 CNS = test system: SF-268 CNS
SF-295 CNS = test system: SF-295 CNS
SF-539 CNS = test system: SF-539 CNS
UACC-257 melanoma = test system: UACC-257 melanoma
M14 melanoma = test system: M14 melanoma

Compound | growth (NCI-H23 lung) | growth (NCI-H226 lung) | growth (NCI-H322M lung) | growth (HOP-62 NSCLC) | growth (NCI-H460 lung) | growth (HOP-92 NSCLC) | growth (NCI-H522 lung) | growth (A549/ATCC NSCLC) | growth (786-0 renal) | growth (COLO 205 colon) | growth (DU-145 prostate) | growth (K-562 leukemia) | growth (MALME-3M melanoma) | growth (MDA-MB-231 breast) | growth (RXF 393 renal) | growth (SF-268 CNS) | growth (SF-295 CNS) | growth (SF-539 CNS) | growth (UACC-257 melanoma) | growth (M14 melanoma)
COc1ccc(/C=C/C(=C/c2c(O)[nH]c3cc(Br)ccc23)N=O)cc1 | 111% | 103% | 113% | 111% | 108% | 116% | 105% | 104% | 112% | 126% | 114% | 89.1% | 95.4% | 101% | 130% | 107% | 107% | 99.4% | 114% | 115%
COc1cc2c(=O)[nH]c3cc([N+](=O)[O-])ccc3c2cc1[N+](=O)[O-] | 55.4% | 45% | 60.8% | 85.5% | 14% | 45.9% | 28.7% | 40.5% | 70.1% | 56.6% | 73.4% | 49.2% | 50.3% | 56% | 72.2% | 63.7% | 47.9% | 45% | 41.7% | 76.4%
Cn1cc(-c2nnc(-c3ccccc3)s2)c2cc(Br)cnc21 | 85% | 64% | 88.2% | 74.3% | 95.4% | 42.3% | 89.5% | 83.1% | 99.6% | 104% | 92.6% | 70.7% | 69.9% | 39.3% | 102% | 91.7% | 95.5% | 78.9% | 100% | 101%
Cc1cc[n+](CCCCCCCCCC[n+]2ccc(C)cc2)cc1 | 68.8% | 68.3% | 109% | 87.7% | 98.7% | 99.8% | 91.6% | 73.3% | 97.5% | 103% | 93.7% | 79.8% | 113% | 105% | 127% | 93.4% | 73.1% | 99.2% | 106% | 97.7%
Ic1ccc2[nH]cc(SSc3c[nH]c4ccc(I)cc34)c2c1 | 17.9% | 24.9% | 57.8% | 30.4% | -11.5% (active) | -6.72% (active) | -48% (active) | 21.8% | 41.6% | -37.1% (active) | 72.5% | 9.29% (active) | 73.2% | 7.64% (active) | 46.4% | -18.1% (active) | -19.1% (active) | 21.3% | 34.6% | 27.6%
c1cc2ccc3cc2cc1CNCCN1CCNCc2ccc4ccc(cc4c2)CNCCN(CCNC3)CCNCc2ccc3ccc(cc3c2)CNCC1 | -7% (active) | 6.46% (active) | 56.3% | 60.3% | 16.1% | -17.9% (active) | 0.768% (active) | 2.2% (active) | 89.7% | -32.7% (active) | -10.1% (active) | 12.6% | -13% (active) | -23.7% (active) | 11.4% | -13.6% (active) | 66.8% | -41% (active) | 100% | 96.3%
Cc1cc(C)c(O)c(CNCCCNCc2cc(C)cc(C)c2O)c1 | 81.7% | 91.4% | 45.7% | 74.9% | 40.7% | 40.5% | 42.4% | 78.8% | 80% | 9.05% (active) | 87.8% | 15.3% | -65.9% (active) | 35.8% | 47.9% | 74.7% | 30.3% | -11.8% (active) | 4.87% (active) | -65.8% (active)
